Measured values from PubChem BioAssay (NCATS).
Where “and” joins values, the source holds several entries; their conditions need not be identical. Equal values may be shown once. Results filed as inconclusive are left out. Entries that show only a call come without a potency. Where a structure was tested more than once in an assay, its records may differ in their call. Calls of active or inactive are those of the source. Calls follow the shape of the dose curve; as a rule, active = well fitted inhibition curve with a large enough effect; inconclusive = small, poorly fitted or top-dose-only effect; inactive = flat fitted curve, though single readings scatter.

Assay: P-glycoprotein substrates identified in KB-8-5-11 adenocarcinoma cell line, qHTS therapeutic library screen (AID 1346987); also: nearly all actives have a fitted effect of over 65% in size
Conditions: KB-8-5-11 (P-gp overexpressing) viability, CellTiter-Glo, 72 h; series mostly up to 44.5 µM
In short: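 In this qHTS, P-gp-rich KB-8-5-11 cells received library compounds across a concentration range. Viability was quantified by luminescence after 72 h at 37 degree C.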
Potency is read from the fitted curve at half-maximal effect.

| SMILES | Potency |
| --- | --- |
| NCCS(=O)(=O)O | inactive |
| CNCCCC12CCC(c3ccccc31)c1ccccc12 | 20.9 µM (active) |
| COc1cc2nc(N3CCN(C(=O)C4COc5ccccc5O4)CC3)nc(N)c2cc1OC (stereo not given) | inactive |
| CC(C)NCC(O)c1ccc(O)c(O)c1 (stereo not given) | inactive |
| CN(C)CCC=C1c2ccccc2C=Cc2ccccc21 | inactive |
| Cn1c(=O)c2[nH]cnc2n(C)c1=O | inactive |
| COC(=O)Nc1nc2ccc(C(=O)c3cccs3)cc2[nH]1 | 6.6 nM (active) and 326 nM (active) |
| O=C1c2c(O)ccc(O)c2C(=O)c2c(NCCNCCO)ccc(NCCNCCO)c21 | 5.26 µM (active) |
| Cc1cc(C(C)(C)C)cc(C)c1CC1=NCCN1 | inactive |
| COc1ccccc1OCC(O)CN1CCN(CC(=O)Nc2c(C)cccc2C)CC1 (stereo not given) | inactive |
| NC12CC3CC(CC(C3)C1)C2 | inactive |
| CN1CCN(CCCN2c3ccccc3Sc3ccc(Cl)cc32)CC1 | 23.5 µM (active) |
| CCC1(C)CC(=O)NC1=O (stereo not given) | inactive |
| Clc1ccccc1C(c1ccccc1)(c1ccccc1)n1ccnc1 | 9.88 µM (active) |
| CC[N+](CC)(CC)CCOc1cccc(OCC[N+](CC)(CC)CC)c1OCC[N+](CC)(CC)CC | inactive |
| NC(=O)NO | inactive and 1.66 µM (active) |
| NCCCCCC(=O)O | inactive |
| CCc1cccc2c3c([nH]c12)C(CC)(CC(=O)O)OCC3 (stereo not given) | inactive |
| CN1C(C(=O)Nc2ccccn2)=C(O)c2ccccc2S1(=O)=O | inactive |
| Cc1cnc(C(=O)NCCc2ccc(S(=O)(=O)NC(=O)NC3CCCCC3)cc2)cn1 | inactive |
